About 7,900 targets were measured; listed, in parts, are those with a hit and a random draw of the rest. About 0.6% of all pairs of compound and target were hits.
compound: CCn1cc(-c2ccnc3[nH]c(-c4cccc(CN(C)C)c4)cc23)c(-c2ccc(NC(=O)N(C)C)cc2)n1; test: log2 fold change, soluble protein after heating vs DMSO (PISA); higher = thermal stabilisation; K562 cells, 10 uM, 30 min; active = over 0.2 and 3.5 SD of the protein, either way, in both replicates (recomputed)
Outline: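 Soluble protein was quantified by TMTpro 16plex LC-MS/MS after channel sums were equalised. It was obtained as the supernatant after 21,000xg for 90 min from pooled aliquots of K562 cells (2×10^6 cells/mL, 10 μM compound, 30 min) heated for 3 min across 48°C-58°C and extracted in PBS with 0.5% NP-40 at 4°C. Thermal stability values are relative to control samples and come from duplicates. They are given as log2 fold changes.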

UniProt Q9UIV1, sequence (Q9UIV1 whole entry, looked up): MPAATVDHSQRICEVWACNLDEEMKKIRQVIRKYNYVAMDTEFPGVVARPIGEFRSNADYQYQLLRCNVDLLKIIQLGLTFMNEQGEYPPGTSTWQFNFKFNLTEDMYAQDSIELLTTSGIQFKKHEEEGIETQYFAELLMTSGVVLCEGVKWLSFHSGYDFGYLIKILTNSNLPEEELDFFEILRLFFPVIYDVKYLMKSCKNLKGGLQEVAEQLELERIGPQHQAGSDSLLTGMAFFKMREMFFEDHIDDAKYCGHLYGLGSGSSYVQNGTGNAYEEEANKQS
UniProt Q9Y6K0, sequence (Q9Y6K0 whole entry, looked up): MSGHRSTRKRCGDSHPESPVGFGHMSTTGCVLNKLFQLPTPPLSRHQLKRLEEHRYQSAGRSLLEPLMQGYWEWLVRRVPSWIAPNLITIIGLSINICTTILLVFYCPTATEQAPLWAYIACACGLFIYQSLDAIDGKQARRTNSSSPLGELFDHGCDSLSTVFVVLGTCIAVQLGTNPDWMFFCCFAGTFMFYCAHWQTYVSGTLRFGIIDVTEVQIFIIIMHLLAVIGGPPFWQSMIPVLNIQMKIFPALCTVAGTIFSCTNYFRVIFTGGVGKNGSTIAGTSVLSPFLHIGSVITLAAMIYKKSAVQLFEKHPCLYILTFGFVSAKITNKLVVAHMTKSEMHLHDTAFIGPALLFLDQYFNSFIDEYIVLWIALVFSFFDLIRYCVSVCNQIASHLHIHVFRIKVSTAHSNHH
UniProt O95319, sequence (O95319 whole entry, looked up): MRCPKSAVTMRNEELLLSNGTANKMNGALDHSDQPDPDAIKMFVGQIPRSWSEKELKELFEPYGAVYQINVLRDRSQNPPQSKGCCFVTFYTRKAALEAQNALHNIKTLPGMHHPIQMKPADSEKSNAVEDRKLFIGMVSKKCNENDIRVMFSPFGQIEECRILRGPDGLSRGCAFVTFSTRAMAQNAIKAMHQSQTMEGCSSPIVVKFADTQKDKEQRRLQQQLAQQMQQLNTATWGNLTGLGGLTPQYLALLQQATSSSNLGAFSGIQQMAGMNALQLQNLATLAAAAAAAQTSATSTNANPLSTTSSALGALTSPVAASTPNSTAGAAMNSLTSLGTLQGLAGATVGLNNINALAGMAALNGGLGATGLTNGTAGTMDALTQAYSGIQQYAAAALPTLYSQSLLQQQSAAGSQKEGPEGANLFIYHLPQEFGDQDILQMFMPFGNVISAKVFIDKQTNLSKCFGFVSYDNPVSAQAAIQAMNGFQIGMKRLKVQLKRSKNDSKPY
UniProt A5YKK6, sequence (A5YKK6 whole entry, looked up): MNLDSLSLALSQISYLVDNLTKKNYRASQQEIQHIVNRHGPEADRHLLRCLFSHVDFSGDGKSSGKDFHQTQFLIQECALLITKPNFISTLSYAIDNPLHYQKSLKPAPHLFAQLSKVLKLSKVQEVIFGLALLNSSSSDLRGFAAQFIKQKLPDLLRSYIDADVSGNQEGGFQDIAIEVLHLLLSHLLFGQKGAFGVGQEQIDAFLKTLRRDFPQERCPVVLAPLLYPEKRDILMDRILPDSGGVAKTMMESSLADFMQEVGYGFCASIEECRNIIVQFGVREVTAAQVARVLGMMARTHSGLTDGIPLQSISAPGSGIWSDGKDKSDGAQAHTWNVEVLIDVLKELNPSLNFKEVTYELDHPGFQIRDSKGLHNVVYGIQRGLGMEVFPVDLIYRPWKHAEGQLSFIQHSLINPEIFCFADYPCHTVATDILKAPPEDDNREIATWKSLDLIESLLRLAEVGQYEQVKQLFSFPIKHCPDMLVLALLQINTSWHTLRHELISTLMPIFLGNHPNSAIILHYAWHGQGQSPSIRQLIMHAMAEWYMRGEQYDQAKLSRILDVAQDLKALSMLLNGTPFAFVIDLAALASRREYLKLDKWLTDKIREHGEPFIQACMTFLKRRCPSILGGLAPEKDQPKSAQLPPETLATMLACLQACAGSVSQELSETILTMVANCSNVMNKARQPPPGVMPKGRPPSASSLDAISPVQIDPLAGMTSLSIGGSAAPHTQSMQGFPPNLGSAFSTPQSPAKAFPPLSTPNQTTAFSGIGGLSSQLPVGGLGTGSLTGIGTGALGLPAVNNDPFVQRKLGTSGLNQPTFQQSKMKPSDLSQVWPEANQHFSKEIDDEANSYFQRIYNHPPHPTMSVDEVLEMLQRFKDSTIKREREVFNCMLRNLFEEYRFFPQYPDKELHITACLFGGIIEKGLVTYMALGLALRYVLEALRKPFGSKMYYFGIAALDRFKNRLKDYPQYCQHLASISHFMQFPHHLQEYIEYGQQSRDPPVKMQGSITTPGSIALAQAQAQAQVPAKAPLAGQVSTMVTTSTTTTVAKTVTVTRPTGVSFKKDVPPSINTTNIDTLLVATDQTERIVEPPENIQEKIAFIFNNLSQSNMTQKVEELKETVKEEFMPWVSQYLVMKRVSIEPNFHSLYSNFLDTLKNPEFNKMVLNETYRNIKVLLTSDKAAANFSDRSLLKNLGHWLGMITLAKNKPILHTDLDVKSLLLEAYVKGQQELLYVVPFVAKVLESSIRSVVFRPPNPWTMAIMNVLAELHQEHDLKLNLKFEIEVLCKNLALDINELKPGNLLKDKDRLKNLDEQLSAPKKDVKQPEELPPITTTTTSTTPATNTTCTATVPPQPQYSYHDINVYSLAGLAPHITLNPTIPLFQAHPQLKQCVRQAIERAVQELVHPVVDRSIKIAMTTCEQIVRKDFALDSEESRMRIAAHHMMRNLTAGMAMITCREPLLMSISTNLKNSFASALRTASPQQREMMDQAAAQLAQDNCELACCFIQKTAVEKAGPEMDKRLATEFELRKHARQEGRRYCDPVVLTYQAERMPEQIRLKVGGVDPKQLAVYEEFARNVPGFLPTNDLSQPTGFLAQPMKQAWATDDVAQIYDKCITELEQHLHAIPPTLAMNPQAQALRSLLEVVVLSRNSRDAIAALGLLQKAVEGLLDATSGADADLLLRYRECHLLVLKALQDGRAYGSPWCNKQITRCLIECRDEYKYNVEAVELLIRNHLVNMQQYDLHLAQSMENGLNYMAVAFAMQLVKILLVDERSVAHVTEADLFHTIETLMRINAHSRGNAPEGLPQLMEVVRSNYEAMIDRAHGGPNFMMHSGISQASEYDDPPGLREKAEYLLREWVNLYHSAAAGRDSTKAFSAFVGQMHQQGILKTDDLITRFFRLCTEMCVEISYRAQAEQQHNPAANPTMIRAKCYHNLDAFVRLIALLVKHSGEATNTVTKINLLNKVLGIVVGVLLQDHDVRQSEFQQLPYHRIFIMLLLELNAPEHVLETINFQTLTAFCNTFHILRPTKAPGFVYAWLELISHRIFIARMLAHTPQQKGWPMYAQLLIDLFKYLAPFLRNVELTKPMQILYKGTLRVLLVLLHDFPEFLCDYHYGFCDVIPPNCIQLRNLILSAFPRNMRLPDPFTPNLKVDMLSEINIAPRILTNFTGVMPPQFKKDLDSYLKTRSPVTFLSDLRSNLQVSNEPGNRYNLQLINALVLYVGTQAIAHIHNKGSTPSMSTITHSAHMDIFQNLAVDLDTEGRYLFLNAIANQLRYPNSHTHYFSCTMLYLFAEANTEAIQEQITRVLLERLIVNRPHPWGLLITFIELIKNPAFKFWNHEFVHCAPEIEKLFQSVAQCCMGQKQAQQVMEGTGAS
UniProt O15182, sequence (O15182 whole entry, looked up): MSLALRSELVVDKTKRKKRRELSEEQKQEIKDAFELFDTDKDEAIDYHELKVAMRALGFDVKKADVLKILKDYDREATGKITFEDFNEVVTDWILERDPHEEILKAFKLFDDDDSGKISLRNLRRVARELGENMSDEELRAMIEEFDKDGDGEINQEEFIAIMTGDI
UniProt Q13901, sequence (Q13901 whole entry, looked up): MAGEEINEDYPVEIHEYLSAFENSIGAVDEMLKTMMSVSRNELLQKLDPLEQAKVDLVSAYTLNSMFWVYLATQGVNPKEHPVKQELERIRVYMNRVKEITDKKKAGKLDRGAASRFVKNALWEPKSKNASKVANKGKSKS
UniProt P19397, sequence (P19397 whole entry, looked up): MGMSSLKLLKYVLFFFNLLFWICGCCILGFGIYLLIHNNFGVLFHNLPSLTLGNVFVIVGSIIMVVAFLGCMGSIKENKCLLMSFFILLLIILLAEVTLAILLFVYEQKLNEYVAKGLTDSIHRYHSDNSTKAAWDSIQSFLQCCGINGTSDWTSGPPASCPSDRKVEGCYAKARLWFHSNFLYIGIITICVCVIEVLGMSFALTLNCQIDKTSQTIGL
UniProt Q8N1A6, sequence (Q8N1A6 whole entry, looked up): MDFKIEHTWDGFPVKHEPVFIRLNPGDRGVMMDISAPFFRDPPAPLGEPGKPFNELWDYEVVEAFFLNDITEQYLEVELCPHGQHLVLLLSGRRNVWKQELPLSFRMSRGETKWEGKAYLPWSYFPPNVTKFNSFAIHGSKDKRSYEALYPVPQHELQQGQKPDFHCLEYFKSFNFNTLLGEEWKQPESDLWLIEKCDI
UniProt P35219, sequence (P35219 whole entry, looked up): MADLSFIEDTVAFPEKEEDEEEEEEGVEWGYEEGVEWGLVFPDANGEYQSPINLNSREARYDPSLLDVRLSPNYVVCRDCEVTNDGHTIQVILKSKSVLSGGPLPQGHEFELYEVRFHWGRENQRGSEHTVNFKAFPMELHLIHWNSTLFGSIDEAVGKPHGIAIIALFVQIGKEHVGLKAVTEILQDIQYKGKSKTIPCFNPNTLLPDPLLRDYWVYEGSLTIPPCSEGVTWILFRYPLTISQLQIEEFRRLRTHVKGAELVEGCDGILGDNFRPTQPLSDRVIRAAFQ
UniProt O75208, sequence (O75208 whole entry, looked up): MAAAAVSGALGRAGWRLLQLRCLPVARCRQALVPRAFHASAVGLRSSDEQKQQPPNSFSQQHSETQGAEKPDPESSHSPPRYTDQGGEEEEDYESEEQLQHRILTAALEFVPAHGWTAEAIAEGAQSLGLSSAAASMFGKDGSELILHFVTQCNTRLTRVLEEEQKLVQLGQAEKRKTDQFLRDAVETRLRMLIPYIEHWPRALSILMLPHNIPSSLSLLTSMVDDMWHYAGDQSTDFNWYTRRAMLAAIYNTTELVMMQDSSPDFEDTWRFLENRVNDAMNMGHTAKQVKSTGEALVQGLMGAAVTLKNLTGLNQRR

log2 fold change, inactive:
CLCN7 (UniProt P51798) -0.047
CCZ1 (UniProt P86791) 0.028
C1D (UniProt Q13901) -0.021
CNOT7 (UniProt Q9UIV1) -0.052
CDC42BPA isoform 6 (UniProt Q5VT25) 0
COMMD1 (UniProt Q8N668) 0.157
CETN3 (UniProt O15182) -0.014
C4orf33 (UniProt Q8N1A6) -0.062
CDK9 isoform 2 (UniProt P50750) -0.092
CDC25B isoform 4 (UniProt P30305) -0.092
CHEK1 (UniProt O14757) -0.101
CD53 (UniProt P19397) -0.092
CNOT1 (UniProt A5YKK6) 0.028
CPSF1 (UniProt Q10570) 0.026
CLUH, A0A494C0R8 0.078
CEPT1 (UniProt Q9Y6K0) -0.025
CELF2 isoform 3 (UniProt O95319) 0.103
CASP3 (UniProt P42574) 0.018
CDK12 (UniProt Q9NYV4) 0.041
COQ9 (UniProt O75208) 0.002
COMMD2 (UniProt Q86X83) -0.005
CDK6 (UniProt Q00534) 0.014
CA8 (UniProt P35219) -0.093

From the supplement of paper PMC10849652
